Source: PubChem (several laboratories)
Vc quorum ag: quorum light induction in luxS cqsA deficient V. cholerae; V. cholerae BH1578 lux reporter, luminescence, 6 h; activation, % at 18.7 µM; actives 0.16% (n = 350,000); in the data active means activation mostly above about 9.7%, no sharp cut-off; inconclusive means no clear call, values can overlap the other calls; inactive means mostly below about 3.7%
BJeLR lethal: BJeLR cell viability loss; actives 0.17% (n = 300,000); BJeLR (HRASV12) viability, CellTiter-Glo ATP luminescence, 48 h; inhibition, % (no concentration beside the values); in the data active means inhibition above about 50%; inconclusive means no clear call, values can overlap the other calls
BoNT-F LC inh: BoNT F light chain protease inhibition. inhibition, % at 10 µM. Multiplex microsphere protease cleavage assay, flow cytometry. actives 0.22% (n = 360,000). AID 588497; in the data active means inhibition above about 35%, passing the limit was not always enough; inconclusive means no clear call, values can overlap the other calls; further: plate controls were buffer without enzyme for full effect and enzyme alone for no effect
BoNT-A LC inh2: BoNT A light chain protease inhibition; multiplex microsphere protease substrate cleavage, flow cytometry; inhibition, % at 10 µM; actives 0.17% (n = 360,000); further: plate controls were buffer without enzyme for full effect and enzyme alone for no effect
Bead autofluor: counter-screen for toxin protease inhibitors: compound fluorescence; compound autofluorescence counterscreen, microsphere flow cytometry; hits give high values; fluorescence intensity (concentration not given with the values); actives 3.1% (n = 360,000); AID 624483; in the data active means fluorescence intensity above about 16000; inconclusive means no clear call, values can overlap the other calls
Anthrax LF inh2: anthrax lethal factor protease inhibition; P15917; multiplex microsphere protease cleavage assay, LF; inhibition, % at 10 µM; actives 0.12% (n = 360,000); further: plate controls were buffer without enzyme for full effect and enzyme alone for no effect
Active calls of the source: *. Most compounds without a hit are left out; they make up all but 3.7% or so of the library. Unless noted, no stated cut-off is given here; in the data, active means inhibition above about 30%; inconclusive means no clear call, values can overlap the other calls; inactive means below that.

`COc1ccc(CC/C(=N\O)C2(O)CCCCC2)cc1` gave Vc quorum ag inactive, BJeLR lethal 5, BoNT-F LC inh -7, BoNT-A LC inh2 -2, Bead autofluor 24221* and Anthrax LF inh2 -3.
For CCOc1ccccc1-c1nc(-c2ccc(NC(=O)Cc3ccccc3OC)cc2)no1 the results were Vc quorum ag inactive, BJeLR lethal -22, BoNT-F LC inh -6, BoNT-A LC inh2 0, Bead autofluor 3559 and Anthrax LF inh2 2.
For CN(C)c1ncnc2c1ncn2[C@H]1CN(C2CCCC2)C[C@@H](CO)O1 the results were Vc quorum ag 0, BoNT-F LC inh -5, BoNT-A LC inh2 0, Bead autofluor 4082 and Anthrax LF inh2 -1.
Screening CCOC(=O)c1nc(C)n(-c2cc(Cl)cc(Cl)c2)n1 returned Vc quorum ag -5, BJeLR lethal -6, BoNT-F LC inh 6, BoNT-A LC inh2 6, Bead autofluor 17779* and Anthrax LF inh2 -10.
O=C(CCl)Nc1cc(SCC(O)CO)cc([N+](=O)[O-])c1 (configuration not stated) was read as Vc quorum ag inactive, BJeLR lethal 81*, BoNT-F LC inh -7, BoNT-A LC inh2 -1, Bead autofluor 2016 and Anthrax LF inh2 -1.
For Cc1ccc(Nc2nc(-c3ccc(S(=O)(=O)N4CCCC4)cc3)cs2)cc1C the results were Vc quorum ag -5, BJeLR lethal 12, BoNT-F LC inh -9, BoNT-A LC inh2 -4, Bead autofluor 25361* and Anthrax LF inh2 -5.
`CCOC(=O)c1cc2sccc2n1Cc1ccccc1` gave Vc quorum ag 1, BJeLR lethal 1, BoNT-F LC inh 14, BoNT-A LC inh2 1, Bead autofluor 7664 and Anthrax LF inh2 0.
Screening CCn1c(SCC(=O)Nc2cc(C)on2)nnc1-c1ccc(S(=O)(=O)N2CCN(C)CC2)cc1 returned Vc quorum ag 5, BJeLR lethal 7, BoNT-F LC inh 1, BoNT-A LC inh2 0, Bead autofluor 24027* and Anthrax LF inh2 0.
For COc1ccc(-c2nnc3sc(-c4ccco4)nn23)cc1OC the results were Vc quorum ag 0, BJeLR lethal -5, BoNT-F LC inh -16, BoNT-A LC inh2 0, Bead autofluor 8184 and Anthrax LF inh2 -6.
For COc1ccc(NC(=O)C2(C)CCN2C(=O)CC2CCCC2)cc1OC (configuration not stated) the results were Vc quorum ag 1, BoNT-F LC inh 0, BoNT-A LC inh2 0, Bead autofluor 3452 and Anthrax LF inh2 4.
Screening Cc1ccc(N2CC(C(=O)Oc3cccc(N4C(=O)CCC4=O)c3)CC2=O)cc1 (configuration not stated) returned Vc quorum ag 0, BJeLR lethal 6, BoNT-F LC inh -4, BoNT-A LC inh2 -2, Bead autofluor 21129* and Anthrax LF inh2 -3.
O=C1C2(CCC13COC(c1ccc(O)cc1)OC3)COC(c1ccc(O)cc1)OC2 (configuration not stated) was read as Vc quorum ag 0, BJeLR lethal 5, BoNT-F LC inh -1, BoNT-A LC inh2 1, Bead autofluor 22568* and Anthrax LF inh2 -5.
`CC(C)C(OC(=O)C1CCCO1)C(=O)NC1CCCC1` (configuration not stated) gave Vc quorum ag -1, BJeLR lethal 4, BoNT-F LC inh 1, BoNT-A LC inh2 2, Bead autofluor 18597* and Anthrax LF inh2 -3.
For CCN(CC)S(=O)(=O)c1cccc(NC(=O)COC(=O)c2ccc(Br)o2)c1 the results were Vc quorum ag 0, BJeLR lethal 4, BoNT-F LC inh -4, BoNT-A LC inh2 0, Bead autofluor 3342 and Anthrax LF inh2 1.
Screening O=C(OCc1cn([C@H]2CN(C(=O)C3CCCCC3)[C@@H](c3ccc(Cl)cc3)C[C@@H]2O)nn1)c1ccccc1 returned Vc quorum ag 0, BoNT-F LC inh -5, BoNT-A LC inh2 0, Bead autofluor 3766 and Anthrax LF inh2 2.
For Cn1c(Cn2nnc(-c3ccccc3)n2)nnc1SCc1ccccc1Cl the results were Vc quorum ag inactive, BJeLR lethal -17, BoNT-F LC inh 2, BoNT-A LC inh2 inconclusive, Bead autofluor 16202* and Anthrax LF inh2 -1.
`COc1cc(C(=O)OCCCOC(=O)c2cc(OC)c(OC)c(OC)c2)cc(OC)c1OC` gave Vc quorum ag inactive, BJeLR lethal 3, BoNT-F LC inh 5, BoNT-A LC inh2 -1, Bead autofluor 5918 and Anthrax LF inh2 -1.
Cc1cc(Nc2ccc3c(c2)OCCO3)n2ncnc2n1 was read as Vc quorum ag inactive, BJeLR lethal 3, BoNT-F LC inh 3, BoNT-A LC inh2 1, Bead autofluor 22455* and Anthrax LF inh2 -1.
Screening COc1ccc(C2=Nn3c(nnc3-c3ccncc3)SC2)cc1OC returned Vc quorum ag 0, BJeLR lethal 3, BoNT-F LC inh 2, BoNT-A LC inh2 4, Bead autofluor 14717 and Anthrax LF inh2 -10.
O=C(NCc1ccccn1)c1ccccc1Cl was read as Vc quorum ag -2, BJeLR lethal 2, BoNT-F LC inh 0, BoNT-A LC inh2 inconclusive, Bead autofluor 23233* and Anthrax LF inh2 -3.
Screening COc1ccccc1-c1ccc(=O)n(CC(=O)NC(C)(C)C)n1 returned Vc quorum ag 0, BoNT-F LC inh -6, BoNT-A LC inh2 inconclusive, Bead autofluor 16772* and Anthrax LF inh2 -1.
Screening COc1ccc(-c2csc(C(C)(O)c3ccc(OC)cc3)n2)cc1 (configuration not stated) returned Vc quorum ag inactive, BoNT-F LC inh -3, BoNT-A LC inh2 0, Bead autofluor 3856 and Anthrax LF inh2 -3.
For CC1(C(=O)NCc2ccccc2Br)CCN1Cc1csc2ccccc12 (configuration not stated) the results were Vc quorum ag -1, BoNT-F LC inh 3, BoNT-A LC inh2 -1, Bead autofluor 3697 and Anthrax LF inh2 1.
`CNC(=S)N1N=C(c2ccc(Br)cc2)CC1c1ccc(N(C)C)cc1` (configuration not stated) gave Vc quorum ag inactive, BJeLR lethal -3, BoNT-F LC inh -4, BoNT-A LC inh2 0, Bead autofluor 5318 and Anthrax LF inh2 -2.
`Cc1ccc2cc(C(c3nnnn3C3CCCC3)N(Cc3ccco3)Cc3cccs3)c(=O)[nH]c2c1` (configuration not stated) gave Vc quorum ag inactive, BJeLR lethal -3, BoNT-F LC inh -5, BoNT-A LC inh2 -2, Bead autofluor 24754* and Anthrax LF inh2 -3.
Screening COc1ccc(C(=O)N2CCN(S(=O)(=O)c3ccc(F)cc3)CC2)cc1OC returned Vc quorum ag -1, BJeLR lethal -10, BoNT-F LC inh -1, BoNT-A LC inh2 0, Bead autofluor 2477 and Anthrax LF inh2 -1.
For Cc1ccc(NC(=O)c2ccc3c(c2)N(CC(=O)N2CCCCC2)C(=O)C(C)(C)O3)cc1 the results were Vc quorum ag -11, BJeLR lethal 5, BoNT-F LC inh -2, BoNT-A LC inh2 -2, Bead autofluor 23135* and Anthrax LF inh2 -6.
Cc1cccc(C)c1NC(=O)c1sccc1SCc1cccc(C(F)(F)F)c1 was read as Vc quorum ag 0, BJeLR lethal -6, BoNT-F LC inh -6, BoNT-A LC inh2 -4, Bead autofluor 17658* and Anthrax LF inh2 -2.
Screening Cc1ccc2[nH]c3c(c2c1)CCCC3=O returned Vc quorum ag inactive, BJeLR lethal -11, BoNT-F LC inh 0, BoNT-A LC inh2 -1, Bead autofluor 2392 and Anthrax LF inh2 -5.
